Measurements from ChEMBL document CHEMBL3433997, “St. Jude Leishmania screening dataset” (2016).

Target: Hexose transporter 1 (Plasmodium falciparum) (UniProt O97467)
Test: ST_JUDE_LEISH: Cytotoxicity at 2uM final concentration against transgenic Leishmania Mexicana promastigotes LmPfHT that are glucose transport deficient and complemented with the Plasmodium falciparum hexose transporter. Activity is measured by DNA content using SYBR green in vitro
Format: functional

Compound	inhibition [%]
Cc1ccc(CNC(=O)[C@H](Cc2ccccc2)Nc2cc(C)nc(Nc3ccccc3)n2)cc1	6.84
COc1cc(Nc2nccc(N3CCC(NC(=O)Nc4cccc(C(C)=O)c4)C3)n2)cc(OC)c1OC (stereo not given)	2.96
COc1ccccc1C1CCN(C2CCC(NC(=O)/C=C/c3ccc(OC(F)(F)F)cc3)CC2)CC1 (stereo not given)	1.54
Clc1cccc(C=NNc2nc(=Nc3ccccc3)[nH]c(=Nc3ccccc3)[nH]2)c1	5.13
Nc1cccc(CNCc2cccc(-c3csc(-c4nc5ccccc5[nH]4)c3)c2)c1	2.29
O=C(/C=C/c1ccc(Cl)c(Cl)c1)NCCCCCN1CCC(C(=O)Nc2ccc(Cl)c(Cl)c2)CC1	2.54
COc1cc2ccccc2cc1CCNCCCCNCCc1cc2ccccc2cc1OC	82.7
CS(=O)(=O)CCNCc1nc(-c2ccc3c(Nc4ccc(Oc5ccccn5)cc4)ccnc3c2)cs1	4.96
CCCCCCCN1CC[C@@H](CCCc2ccnc3ccc(OC)cc23)[C@@H](CCN)C1	2.34
O=C(CSc1ccccn1)Nc1c(F)cccc1F	3.5
COc1cc(NC(=O)c2cccc([N+](=O)[O-])c2)cc(S(=O)(=O)c2ccc(Cl)cc2)c1	-1.02
CC(C)(Cc1ccc(Cl)cc1)NCCCCCCNCCc1ccc(O)c(O)c1	-2.96
COc1ccccc1C1CC(c2ccc(C)cc2)=NN1C(=O)c1ccccc1 (stereo not given)	8.06
CC1(C)NC(N)=NC(=N)N1OCCSc1ccc(Cl)c(Cl)c1	7.48
O=[N+]([O-])c1cccc(Nc2nccc(-c3cnn4ncccc34)n2)c1	85.4
CN1CCN(CCCN(Cc2ccc(-c3cccc(CNCc4ccc5c(c4)OCO5)c3)cc2)C(=O)Nc2ccccc2)CC1	4.92
CN(C)Cc1ccc(-c2cc3ncnc(Nc4ccc(OCc5cccc(F)c5)c(Cl)c4)c3s2)[nH]1	2.49
CCn1c(-c2nonc2N)nc2c(-c3cccc(Cl)c3)ncc(OCCCNCCc3c[nH]cn3)c21	4.78
CC[C@@H]([C@@H](CC(C)C)C(=O)N[C@@H](CCCCNC(=O)OCc1ccccc1)C(=O)Nc1ccccn1)N(O)C=O	4.71
Cc1cc(Cl)c(S(=O)(=O)N(C)c2ccccc2)cc1OCC(=O)NC1CCCCC1	1.38

Compound	inhibition [%]
CC(O)C(C)(CO)NCc1ccc2c3c(cccc13)-c1ccccc1-2 (stereo not given)	11.2
CC(Cc1ccc(OCCN2CCN(c3ccc(Cl)cc3)CC2)cc1)NCC(O)c1cccc(C(F)(F)F)c1 (stereo not given)	-1.57
Cc1nc(N)nc(N)c1-c1ccc(Br)cc1	8.21
COc1ccccc1CCCN1C(=O)C(c2ccccc2)(c2ccccc2)N=C1N	0.97
CC(=O)Nc1ccc(Nc2c3ccccc3nc3ccccc23)cc1	7.37
CCC(C)NC(=O)Nc1ccc(-c2cccc(-c3nc4ccccc4[nH]3)c2)cc1 (stereo not given)	4.24
COCCn1ccc2c3c(N)nc(N)nc3ccc21	3.61
Fc1ccc2[nH]c(-c3ccc(-c4ccc(CNCCc5ccncc5)cc4)cc3)nc2c1	2.46
Cc1cc(NC2CCN(CC3CCCCC3)C2)nc(Nc2ccc(Br)cc2)n1 (stereo not given)	2.78
COc1cccc(-c2csc(C(=O)NCC3CCN(Cc4ccc(C(C)(C)C)cc4)C3)c2)c1 (stereo not given)	-1.27
Cc1cc(Cl)c(S(=O)(=O)N2CCc3ccccc32)cc1OCC(=O)NC1CCCCC1	1.17
COc1ccc(C(=O)CC(=O)c2ccc(OC)cc2OC)c(OC)c1	4.03
CC1(C)OC[C@]2(C)[C@@H](CC[C@]3(C)C4=CC(=O)CCC4CC[C@@H]23)O1 (stereo not given in full)	1.6
CC1(C)CC(=O)c2c(O)cc(OCc3ccncc3)cc2O1	0.56
CN1CCCN(Cc2ccc(-c3ccc(NC(=O)c4cccc(Cl)c4)cc3)cc2)CC1	-1.66
COc1ccc(/C=C/C(=O)NCCCCCN2CCC(c3c[nH]c4ccccc34)CC2)cc1O	9.97
Cc1[nH]c(C)c(-c2ccc(-c3cccc(C(F)(F)F)c3)nc2)c(=O)c1Br	8.1
c1cc(Cc2ccc(Nc3c4ccccc4nc4ccccc34)cc2)cc(Nc2c3ccccc3nc3ccccc23)c1	5.85
CCN(CCCN1CCCCC1)c1cc(C)nc(Nc2ccc(F)c(C(F)(F)F)c2)n1	-1.38
CC(C)Cc1ccc(N2CCN(CCCCNC(=O)c3ccc(NC(=O)c4cc(C(F)(F)F)cc(C(F)(F)F)c4)cc3)CC2)cc1	1.08

Target: Glucose transporter (Leishmania mexicana) (UniProt O61059)
Test: ST_JUDE_LEISH: Cytotoxicity at 2uM final concentration against transgenic Leishmania Mexicana promastigotes LmGT2 that are glucose transport deficient and complemented with the L. Mexicana glucose transporter 2. Activity is measured by DNA content using SYBR green in vitro
Format: functional

Compound	inhibition [%]
Cc1ccc(CNC(=O)[C@H](Cc2ccccc2)Nc2cc(C)nc(Nc3ccccc3)n2)cc1	4.59
COc1cc(Nc2nccc(N3CCC(NC(=O)Nc4cccc(C(C)=O)c4)C3)n2)cc(OC)c1OC (stereo not given)	3.92
COc1ccccc1C1CCN(C2CCC(NC(=O)/C=C/c3ccc(OC(F)(F)F)cc3)CC2)CC1 (stereo not given)	2.36
Clc1cccc(C=NNc2nc(=Nc3ccccc3)[nH]c(=Nc3ccccc3)[nH]2)c1	3.05
Nc1cccc(CNCc2cccc(-c3csc(-c4nc5ccccc5[nH]4)c3)c2)c1	1.68
O=C(/C=C/c1ccc(Cl)c(Cl)c1)NCCCCCN1CCC(C(=O)Nc2ccc(Cl)c(Cl)c2)CC1	2.34
COc1cc2ccccc2cc1CCNCCCCNCCc1cc2ccccc2cc1OC	104
CS(=O)(=O)CCNCc1nc(-c2ccc3c(Nc4ccc(Oc5ccccn5)cc4)ccnc3c2)cs1	2.64
CCCCCCCN1CC[C@@H](CCCc2ccnc3ccc(OC)cc23)[C@@H](CCN)C1	0.84
O=C(CSc1ccccn1)Nc1c(F)cccc1F	2.68
COc1cc(NC(=O)c2cccc([N+](=O)[O-])c2)cc(S(=O)(=O)c2ccc(Cl)cc2)c1	0.68
CC(C)(Cc1ccc(Cl)cc1)NCCCCCCNCCc1ccc(O)c(O)c1	-1.18
COc1ccccc1C1CC(c2ccc(C)cc2)=NN1C(=O)c1ccccc1 (stereo not given)	5.66
CC1(C)NC(N)=NC(=N)N1OCCSc1ccc(Cl)c(Cl)c1	9.66
O=[N+]([O-])c1cccc(Nc2nccc(-c3cnn4ncccc34)n2)c1	79.9
CN1CCN(CCCN(Cc2ccc(-c3cccc(CNCc4ccc5c(c4)OCO5)c3)cc2)C(=O)Nc2ccccc2)CC1	4.03
CN(C)Cc1ccc(-c2cc3ncnc(Nc4ccc(OCc5cccc(F)c5)c(Cl)c4)c3s2)[nH]1	1.76
CCn1c(-c2nonc2N)nc2c(-c3cccc(Cl)c3)ncc(OCCCNCCc3c[nH]cn3)c21	3.45
CC[C@@H]([C@@H](CC(C)C)C(=O)N[C@@H](CCCCNC(=O)OCc1ccccc1)C(=O)Nc1ccccn1)N(O)C=O	3.88
Cc1cc(Cl)c(S(=O)(=O)N(C)c2ccccc2)cc1OCC(=O)NC1CCCCC1	2.02

Compound	inhibition [%]
CC(O)C(C)(CO)NCc1ccc2c3c(cccc13)-c1ccccc1-2 (stereo not given)	5.35
CC(Cc1ccc(OCCN2CCN(c3ccc(Cl)cc3)CC2)cc1)NCC(O)c1cccc(C(F)(F)F)c1 (stereo not given)	0.07
Cc1nc(N)nc(N)c1-c1ccc(Br)cc1	7.53
COc1ccccc1CCCN1C(=O)C(c2ccccc2)(c2ccccc2)N=C1N	1.36
CC(=O)Nc1ccc(Nc2c3ccccc3nc3ccccc23)cc1	0.02
CCC(C)NC(=O)Nc1ccc(-c2cccc(-c3nc4ccccc4[nH]3)c2)cc1 (stereo not given)	5.49
COCCn1ccc2c3c(N)nc(N)nc3ccc21	2.26
Fc1ccc2[nH]c(-c3ccc(-c4ccc(CNCCc5ccncc5)cc4)cc3)nc2c1	2.26
Cc1cc(NC2CCN(CC3CCCCC3)C2)nc(Nc2ccc(Br)cc2)n1 (stereo not given)	0.66
COc1cccc(-c2csc(C(=O)NCC3CCN(Cc4ccc(C(C)(C)C)cc4)C3)c2)c1 (stereo not given)	2.46
Cc1cc(Cl)c(S(=O)(=O)N2CCc3ccccc32)cc1OCC(=O)NC1CCCCC1	2.14
COc1ccc(C(=O)CC(=O)c2ccc(OC)cc2OC)c(OC)c1	4.43
CC1(C)OC[C@]2(C)[C@@H](CC[C@]3(C)C4=CC(=O)CCC4CC[C@@H]23)O1 (stereo not given in full)	2.59
CC1(C)CC(=O)c2c(O)cc(OCc3ccncc3)cc2O1	0.66
CN1CCCN(Cc2ccc(-c3ccc(NC(=O)c4cccc(Cl)c4)cc3)cc2)CC1	-0.18
COc1ccc(/C=C/C(=O)NCCCCCN2CCC(c3c[nH]c4ccccc34)CC2)cc1O	7.57
Cc1[nH]c(C)c(-c2ccc(-c3cccc(C(F)(F)F)c3)nc2)c(=O)c1Br	6.29
c1cc(Cc2ccc(Nc3c4ccccc4nc4ccccc34)cc2)cc(Nc2c3ccccc3nc3ccccc23)c1	2.19
CCN(CCCN1CCCCC1)c1cc(C)nc(Nc2ccc(F)c(C(F)(F)F)c2)n1	-0.24
CC(C)Cc1ccc(N2CCN(CCCCNC(=O)c3ccc(NC(=O)c4cc(C(F)(F)F)cc(C(F)(F)F)c4)cc3)CC2)cc1	-0.64
